Measured values from PubChem BioAssay AID430 (Sanford-Burnham Center for Chemical Genomics, 2006).
Out of some 63,000 compounds screened, about 1,100 (1.7%) were called active. The sample holds actives, similar compounds and a random draw of the others, so the mix is not that of the screen. Rule as the data show it: active = cytotoxicity above about 50%; inactive = the rest. Entries with a potency or affinity are not part of this list.

Experiment: HPDE-C7 pancreatic duct cell viability loss – fluorescence, HTS (AID 430);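 also: cells exposed to compound for 48 hours before viability readout; 0% = vehicle and 100% = reference cytotoxic drug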
Conditions: HPDE-C7 pancreatic duct cells viability, at 10 µM, hits give high values

Q: With CCOC(=O)Cc1csc(NC(=O)c2cccc(N3C(=O)CCC3=O)c2)n1 as the compound, how does the cytotoxicity read?
A: -14.9% (inactive)

Q: For CCN1CCN(c2ncc(C(=O)N3CCCc4ccccc43)c3ccccc23)CC1, which cytotoxicity is on record?
A: -18.1% (inactive)

Q: Which cytotoxicity does the source give for C=C(C)COc1ccc(-c2nc(N)nc(C)c2Oc2ccccc2OC)c(O)c1 here?
A: -1.3% (inactive)

Q: With Oc1ccc(Nc2nc(N3CCCC3)c3ccccc3n2)cc1 as the compound, how does the cytotoxicity read?
A: 73.1% (active)

Q: Which cytotoxicity does the source give for Cc1cc(NC(=O)COC(=O)C(Nc2ccc(C(F)(F)F)cc2Cl)C(C)C)no1 (stereo not given) here?
A: 54.8% (active)

Q: Which cytotoxicity does the source give for CN(C)CCOc1nc(-c2ccccc2)nc2c1oc1ccccc12 here?
A: 56.4% (active)

Q: For Cc1ccc(-n2nnc3c(=O)n(Cc4cccc(C)c4)cnc32)cc1, which cytotoxicity is on record?
A: 0.4% (inactive)

Q: For CCC(c1nnnn1C1CCCCC1)N(Cc1ccco1)Cc1cc2ccc(OC)cc2[nH]c1=O (stereo not given), which cytotoxicity is on record?
A: 56.8% (active)

Q: Which cytotoxicity does the source give for COc1ccc(OC)c(S(=O)(=O)n2nnc3ccccc32)c1 here?
A: -7% (inactive)

Q: Which cytotoxicity does the source give for Cc1csc(NC(=O)C(Cc2ccccc2)n2cccc2)n1 (stereo not given) here?
A: 14.2% (inactive)

Q: With CCCCCn1c(CN2CCN(Cc3ccccc3)CC2)nc2c1c(=O)[nH]c(=O)n2C as the compound, how does the cytotoxicity read?
A: 0% (inactive)

Q: Which cytotoxicity does the source give for COCCNC(=O)c1c(N)n(/N=C/c2cccs2)c2nc3ccccc3nc12 here?
A: 42.8% (inactive)

Q: Which cytotoxicity does the source give for CCCCP(=O)(CCCC)Cc1ccccc1O here?
A: -0.6% (inactive)

Q: With CO[C@H]1C[C@@H]2CC[C@@H](C)[C@@](O)(O2)C(=O)C(=O)N2CCCC[C@H]2C(=O)O[C@H]([C@H](C)C[C@@H]2CC[C@@H](O)[C@H](OC)C2)CC(=O)[C@H](C)C=C(C)[C@@H](O)[C@@H](OC)C(=O)[C@H](C)C[C@H](C)C=CC=CC=C1C as the compound, how does the cytotoxicity read?
A: 81.1% (active)

Q: For CC1=C(C(=O)OC2CCCCC2)C(c2ccc(C)o2)C2=C(CCCC2=O)N1 (stereo not given), which cytotoxicity is on record?
A: -7% (inactive)

Q: Which cytotoxicity does the source give for CCCCOc1ccc(C(=O)OC2CC(C)N(C)CC2C)cc1 (stereo not given) here?
A: 61.9% (active)

Q: With CCC(C)NC(=O)C1c2cc(OC)c(OC)cc2C(=O)N(C)C1c1ccc(OC)cc1 (stereo not given) as the compound, how does the cytotoxicity read?
A: -7.8% (inactive)

Q: With CCOC(=O)N1CCN(C(=O)c2cc(-c3ccc(OCC)cc3)nc3ccccc23)CC1 as the compound, how does the cytotoxicity read?
A: 57.6% (active)

Q: With COc1ccc(CCNC(=O)C2CCCN(C(=O)N(C)C)C2)c(OC)c1 (stereo not given) as the compound, how does the cytotoxicity read?
A: -5.4% (inactive)

Q: With CCN(CC)C(=O)CSC1=Nc2ccccc2C2=NC(Cc3c[nH]c4ccccc34)C(=O)N12 (stereo not given) as the compound, how does the cytotoxicity read?
A: -6.1% (inactive)

Q: Which cytotoxicity does the source give for CC(C)(C)c1cc(Br)ccc1OCC(=O)Nc1ncn[nH]1 here?
A: 21.9% (inactive)

Q: Which cytotoxicity does the source give for O=C(Nc1cnn(Cc2ccc(F)cc2)c1)c1cc2nc(-c3ccco3)cc(C(F)(F)F)n2n1 here?
A: 38.9% (inactive)

Q: For O=C(c1cccs1)N1CCC(c2ccccc2)C1 (stereo not given), which cytotoxicity is on record?
A: 5.4% (inactive)

Q: For Cc1c(/C=N/n2cnnc2)c2ccccc2n1C, which cytotoxicity is on record?
A: 5.2% (inactive)

Q: With CC1(C)CC(=O)C2=C(C1)NC(SCC(=O)Nc1ccccc1)=C(C#N)C2c1ccco1 (stereo not given) as the compound, how does the cytotoxicity read?
A: -16.1% (inactive)

Q: Which cytotoxicity does the source give for COc1cccc(CN(Cc2cccnc2)S(=O)(=O)c2ccc(-n3cnnn3)c(C)c2)c1 here?
A: 4.5% (inactive)

Q: For Cc1ccc(-c2cc(-c3ccccc3)c(C#N)c(N)n2)o1, which cytotoxicity is on record?
A: 29.8% (inactive)

Q: Which cytotoxicity does the source give for CCn1c(C(O)c2ccccc2)nc2ccccc21 (stereo not given) here?
A: -4.3% (inactive)

Q: For COc1ccc(CCNC(=O)CN2CCN(c3cccc(Cl)c3)CC2)cc1OC, which cytotoxicity is on record?
A: 1.7% (inactive)

Q: With COc1cc(-c2nnc3sc(-c4cccs4)nn23)cc(OC)c1OC as the compound, how does the cytotoxicity read?
A: 75.8% (active)

Q: With O=C(Nc1nnc(-c2cccs2)o1)c1ccco1 as the compound, how does the cytotoxicity read?
A: -23% (inactive)

Q: With CCCCN(Cc1ccccc1)C(=O)C1CCCN(S(=O)(=O)c2cnc[nH]2)C1 (stereo not given) as the compound, how does the cytotoxicity read?
A: 6% (inactive)

Q: With CCOC(=O)Cc1nnc(NC(=O)CSc2nnc3c4ccccc4n(C(C)C)c3n2)s1 as the compound, how does the cytotoxicity read?
A: -15% (inactive)

Q: With CC1=CC(C)(C)Nc2ccc(C)cc21 as the compound, how does the cytotoxicity read?
A: -10.9% (inactive)

Q: Which cytotoxicity does the source give for N#Cc1c(N2CCN(C(=O)c3ccco3)CC2)nc(-c2ccccc2)c2c1CCCC2 here?
A: 9.1% (inactive)

Q: Which cytotoxicity does the source give for O=C(Nc1scc(-c2ccc(F)cc2)c1C(=O)O)c1ccco1 here?
A: -6.9% (inactive)

Q: For CN(C)C(=O)N1CCC(C(=O)NCc2ccccc2)CC1, which cytotoxicity is on record?
A: -9.6% (inactive)

Q: Which cytotoxicity does the source give for COc1ccc(/C=N/n2cnnc2SCCO)cc1OC here?
A: -14.1% (inactive)

Q: With Cc1ccc(C(=O)Nc2nc3ccccc3n2CCN2CCCC2)cc1 as the compound, how does the cytotoxicity read?
A: 1.6% (inactive)

Q: With COc1ccc(N2C(=O)CC(N3CCN(C4CCc5ccccc5C4)CC3)C2=O)cc1 (stereo not given) as the compound, how does the cytotoxicity read?
A: -10.3% (inactive)

Q: With COc1ccc(OC)c(NC(=O)C2=C(C)Nc3ncnn3C2c2cccs2)c1 (stereo not given) as the compound, how does the cytotoxicity read?
A: 4.9% (inactive)

Q: For CCC(C)Oc1cccc(OCCCCN2C(=O)NC(C)(C)C2=O)c1 (stereo not given), which cytotoxicity is on record?
A: 8.5% (inactive)

Q: For CCn1c2ccccc2c2cc(C3C(C#N)=C(C)NC(C)=C3C#N)ccc21, which cytotoxicity is on record?
A: -2.6% (inactive)

Q: With Cc1ccc(Cl)cc1NC(=O)Cn1cccc1 as the compound, how does the cytotoxicity read?
A: -2.6% (inactive)

Q: With CCCn1c(Sc2nnnn2-c2ccccc2)n[nH]c1=O as the compound, how does the cytotoxicity read?
A: -7.4% (inactive)

Q: With COc1ccc(C(=O)c2sc(NC(C)C)nc2N)cc1OC as the compound, how does the cytotoxicity read?
A: -6.1% (inactive)

Q: For COc1ccc2c(C)cc(=O)oc2c1C, which cytotoxicity is on record?
A: 0.6% (inactive)

Q: Which cytotoxicity does the source give for COC(=O)c1ccccc1NC(=O)c1ccc(-c2ccccc2F)o1 here?
A: 88.4% (active)

Q: Which cytotoxicity does the source give for CCOC(=O)c1cn(CC)c2ccc(S(=O)(=O)N3CC(C)CC(C)C3)cc2c1=O (stereo not given) here?
A: -2% (inactive)

Q: For COc1cc(CC(=O)NCc2ccc3c(c2)OCO3)cc(OC)c1OC, which cytotoxicity is on record?
A: -7.2% (inactive)

Q: With CCOC(=O)C1CCCN(c2c(NCC3CCCO3)c(=O)c2=O)C1 (stereo not given) as the compound, how does the cytotoxicity read?
A: -11.3% (inactive)

Q: For COc1ccc(NC(=O)c2cc(-c3cc(C)cc(C)c3O)n[nH]2)cc1Cl, which cytotoxicity is on record?
A: 59.6% (active)

Q: For COc1ccc(C(=O)N(Cc2ccco2)Cc2cc3cc(C)ccc3[nH]c2=O)cc1OC, which cytotoxicity is on record?
A: 4.2% (inactive)

Q: Which cytotoxicity does the source give for CCSc1nc2c(c(=O)[nH]1)C(c1cccnc1)C(C(=O)OC)=C(C)N2 (stereo not given) here?
A: -19% (inactive)

Q: With COc1ccccc1CN1C(=O)[C@@H]2C(CCC(N)=O)NC3(C(=O)Nc4c3ccc(Cl)c4C)[C@@H]2C1=O (stereo not given in full) as the compound, how does the cytotoxicity read?
A: -5.3% (inactive)

Q: With O=C(O)C1C2C=CC(C2)C1C(=O)NCc1ccoc1 (stereo not given) as the compound, how does the cytotoxicity read?
A: -8.3% (inactive)

Q: For CCCCN(Cc1ccccc1)c1ncnc2nc[nH]c12, which cytotoxicity is on record?
A: -1% (inactive)

Q: With COc1ccc(C)cc1NC(=O)COCC(=O)O as the compound, how does the cytotoxicity read?
A: -11.8% (inactive)

Q: For O=C(NCC(=O)N(c1ccc2c(c1)OCO2)C(C(=O)NC1CCCC1)c1ccncc1)c1ccco1 (stereo not given), which cytotoxicity is on record?
A: -5.8% (inactive)

Q: With Cc1cc(=O)oc2cc(OCC3CC(c4ccc(N(C)C)cc4)=NO3)ccc12 (stereo not given) as the compound, how does the cytotoxicity read?
A: -19% (inactive)

Q: With CCCc1nc(NC2CCCCC2)c(C#N)c2c1COC(C)(C)C2 as the compound, how does the cytotoxicity read?
A: -4.4% (inactive)

Q: For CC(C)CCNc1nc2c(c(=O)n(Cc3cccc(F)c3)c(=O)n2C)n1C, which cytotoxicity is on record?
A: 35.2% (inactive)

Q: For COc1cccc(NC2=NC3(CCCCC3)N=C(N)N2)c1, which cytotoxicity is on record?
A: 3.1% (inactive)

Q: Which cytotoxicity does the source give for CC(C)C(=O)Nc1ccc(NC(=O)c2cccc(F)c2)cn1 here?
A: -7.5% (inactive)

Q: For Cc1cc(C)cc(NC(=O)c2nnn(Cc3cc(C)ccc3C)c2N)c1, which cytotoxicity is on record?
A: 58.9% (active)
